Screening results: PubChem, several laboratories
Shn3 3UTR inh – reduces Shn3 3'UTR luciferase signal in osteoblasts; Clone20 osteoblast Shn3 3'UTR firefly luciferase, 24 h; inhibition, % at 12.5 µM; hit rate 0.52% among 360,000;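 active means mean inhibition of at least 75% with every replicate also reaching 75%; inconclusive means mean inhibition at least 75% but some replicate below; inactive means mean inhibition below 75%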;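 further: 0% = median of neutral control wells and 100% = pilot-screen positive control compound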
Jurkat NFkB inh – lowers PMA/ionomycin-induced NF-kB signal in Jurkat cells. PMA/ionomycin-induced NF-kB luciferase reporter, luminescence. inhibition, % at 4 µM. hit rate 0.53% among 330,000. AID 435003; in the data active means inhibition above about 50%
aSyn UTR inh – MLPCN primary screen, SNCA 5' untranslated region. hit rate 0.82% among 300,000. alpha-synuclein 5'UTR reporter, inhibitor activity. inhibition, % (tested at 7.5 µM); in the data active means inhibition above about 60%; inconclusive means no clear call, values can overlap the other calls;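 further: H4 neuroglioblastoma cells stably carrying SNCA 5'UTR luciferase fusion; 0% = DMSO wells and 100% = positive control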
TAG inh – inhibitors of triacylglycerol accumulation | H9c2 cells, Nile Red lipid (TAG) fluorescence; cells loaded with 200 µM oleic acid | inhibition, % at 12.5 µM | hit rate 0.66% among 230,000 | AID 651582;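 active means pattern-corrected inhibition of lipid staining of at least 50% with the nuclear-stain viability signal not falling by more than 50%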;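 further: 0% = DMSO wells and 100% = triacsin C control wells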
Gli-Sufu block – blocks Gli-Sufu signaling in a luciferase reporter; Sufu-KO-LIGHT fibroblasts, Gli luciferase reporter luminescence; AID 588413; inhibition, % at 5 µM; hit rate 0.74% among 340,000;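 active means inhibition above about 55%, limit read from the data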;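 further: 0% = DMSO-treated cells and 100% = wells with medium but no cells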
697 NFkB inh – inhibitors of the PMA/ionomycin-induced NF-kB reporter in 697 B cells. 697 B-cell NF-kB luciferase reporter, 16 h. inhibition, % at 4 µM. hit rate 0.33% among 330,000. AID 435022; in the data active means inhibition above about 35%
Jurkat NFkB conf – lowers PMA/ionomycin-induced NF-kB signal in Jurkat cells; hit rate 27% among 2,700; inhibition, % at 4 µM; Jurkat NF-kB luciferase, 16 h; shares compounds with Jurkat NFkB inh; AID 435020;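 active means inhibition reaching about 45% at 4 µM in either replicate, limit read from the data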;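 further: plate controls were PMA/ionomycin stimulated DMSO wells for no effect and unstimulated DMSO wells for full effect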
The depositor's hits bear a star; ? = inconclusive; . = no result shown. The list is not random: actives were taken first. Their share in the collection is about 2.3%.

SMILES	Shn3 3UTR inh	Jurkat NFkB inh	aSyn UTR inh	TAG inh	Gli-Sufu block	697 NFkB inh	Jurkat NFkB conf
COc1ccc(Nc2c3c(nc4ccccc24)CCCC3)cc1OC	4	-7	-21	9	24	-59	.
O=C(O)c1cccc2c1C(=O)c1ccccc1C2=O	15	-3	10	-3	6	-11	.
COc1ccc(C(=O)CN2Cc3ccccc3C2=N)cc1	-39	-157	-19	9	-54	-202	-76
C=CCSc1nnc(-c2ccc(Cl)cc2Cl)o1	-78	-150	-78	.	-61	-125	-103
Cc1ccc(C2(C)NC(=O)N(CC(=O)Nc3ccc(-c4nc5ccc(C)cc5s4)cc3)C2=O)cc1 (stereo not drawn)	-1	-103	-160	11	-109	-197	.
CCN(Cc1ccccc1)c1ccc(/C=N/N=C(N)N)cc1	83	61*	94*	.	23	-37	13
Cc1ccc(O)c(N/C=C/C(=O)c2ccc(F)cc2)c1	-11	85*	-259	21	24	-50	14
Cc1ccc2nc(-c3ccc(NC(=O)Cc4cccs4)cc3)[nH]c2c1	32	-170	-17	.	13	-115	-119
COC(=O)C(C)Sc1nnc(Cc2cc(=O)[nH]c(=O)[nH]2)n1-c1ccc(OC)cc1 (stereo not drawn)	3	10	.	4	6	-11	.
CCCC(=O)Nc1ccc2nc(SCC(=O)N3CCCC3)sc2c1	-9	7	-49	-2	20	12	.
CCCn1ncc(CN2CCC(n3nccc3NC(=O)c3ccccc3OC)CC2)c1C	2	6	31	3	13	7	.
COc1ccc2oc(C(=O)Nc3ccccn3)c(C)c2c1	-67	-234	-31	3	-114	-214	-87
CC(=O)Nc1sc2c(c1C#N)CCC(C)C2 (stereo not drawn)	-27	3	1	-11	-3	12	.
Cc1cccc(C(=O)Nc2sc3c(c2C#N)CCCCC3)c1	-18	-169	-56	3	3	-195	-126
CCOC(=O)C1CCCN(CC(O)COc2ccccc2C(C)=O)C1 (stereo not drawn)	9	-8	23	.	6	9	.
O=C(NCc1ccco1)C1CC(c2ccc(C(F)(F)F)cc2)=NO1 (stereo not drawn)	-9	50*	-36	3	16	1	19
CCN(CC)C(=O)c1cccc(NC(=O)CCc2nc3sc4c(c3c(=O)[nH]2)CCCC4)c1	4	9	.	10	3	14	.
Cc1cc2oc3ccc(NCCCn4ccnc4)cc3c(=O)c2cc1C	-22	-167	-86	-1	-38	-199	-20
COc1cc(SC)ccc1C(=O)Nc1cccc(C)n1	46	-153	-88	-2	-83	-153	-69
Cc1cc(C)cc(N(CC(=O)NC2CCCCC2)C(=O)c2ccc(C)s2)c1	3	0	0	.	6	15	.
CCN(CC)c1ccc(NC(=O)c2ccc(Br)o2)cc1	-33	-153	-151	16	-94	-91	-63
CCCc1nn2c(=O)cc(CSCC(=O)Nc3ccccc3)nc2s1	-32	6	-6	.	5	-3	.
COc1ccc(C(C#N)N2N=C(C)CC2c2ccccc2)cc1 (stereo not drawn)	-9	4	-19	.	11	-1	.
O=C(c1ccc(CS(=O)c2ccccc2Cl)o1)N1CCN(c2ccccn2)CC1 (stereo not drawn)	1	52*	-4	.	11	-43	48
CCOc1ccccc1N1CCN(Cc2cccc(OC)c2O)CC1	26	9	-2	.	1	2	.
SMILES	Shn3 3UTR inh	Jurkat NFkB inh	aSyn UTR inh	TAG inh	Gli-Sufu block	697 NFkB inh	Jurkat NFkB conf
COc1ccccc1NC(=O)CSc1nnc(-c2ccc(C)cc2)o1	-40	-162	20	.	-70	-141	-91
NC1=NC[C@H](c2ccccc2)N1CCc1cc(C(F)(F)F)cc(C(F)(F)F)c1	21	71*	-10	43	21	-17	13
Cc1ccc(OCc2ccc(C(=O)NN)o2)c([N+](=O)[O-])c1	-6	-16	5	-12	-1	6	.
COc1ccc(OC)c(-c2nnc3n2N=C(c2ccc(OC)c(OC4CCCC4)c2)CS3)c1	21	79*	.	.	51	11	63*
Cc1cc(C)nc(NC(=NCCc2c[nH]c3ccccc23)NC(=O)Nc2ccccc2)n1	49	-11	16	.	24	6	.
Cc1cc(C)cc(C(=O)N2CC(=O)Nc3ccccc32)c1	19	60*	110*	55*	.	9	56*
O=C(NCCc1cccs1)c1ccc(Cl)cc1	-56	-119	21	-20	-67	-154	.
O=C(c1cc(-c2cccc(O)c2)on1)N1CCCCC1	-45	-160	-27	2	-3	-184	-88
Cc1cc(C)n(C(=O)CNc2cccc(Cl)c2C)n1	8	-12	0	6	2	6	.
CCOC(=O)C(C)Oc1cccc2c(=O)n(CC(=O)NCc3ccc(F)cc3)ccc12 (stereo not drawn)	27	73*	68*	32	25	-8	48*
Cc1cc(C(=O)CN2C(=O)NC(C)(c3ccccc3)C2=O)c(C)n1CC1CCCO1 (stereo not drawn)	-5	3	-18	.	-4	1	.
Cc1nc(SCC(=O)Nc2nc3ccccc3s2)c(C#N)c(C)c1C	?	90*	100*	22	90*	33	89*
Cc1ccc(C(=O)CCNc2ccc(F)c(Cl)c2)o1	-12	73*	-19	-11	43	-27	-1
Cc1csc2sc(-c3ccnc(SCC(=O)NCc4ccccc4)n3)c(C)c12	2	69*	15	21	-3	-42	42
Oc1ccc(F)c2cccnc12	8	-13	-21	19	14	-3	.
COc1cc(OC)cc(C(=O)N/N=C/c2ccc(OC)c(COc3ccc(F)cc3)c2)c1	6	52*	-45	15	26	-41	24
COc1ccc(NC(=O)N(C)[C@H]2C[C@H]3c4[nH]c5ccc(-c6ccc(OC)cc6)cc5c4CCN3C[C@H]2[C@H](C)O)cc1	15	.	.	34	.	.	.
C=C(C)COc1ccc(-c2n[nH]c(C)c2-c2ccc(OC)c(OC)c2)c(O)c1	16	67*	49	56*	-7	-13	50*
CC(=O)Nc1cccc(-c2csc(Nc3ccc(Cl)cn3)n2)c1	-52	-156	-174	4	-133	-194	-76
O=C(c1cn(Cc2ccccc2)nc1-c1ccccc1)N1CCN(c2ccccn2)CC1	7	53*	.	14	-6	-37	39
CCOC(=O)C1=C(COC(=O)/C=C/c2cccc(Br)c2)NC(=O)NC1C (stereo not drawn)	-16	12	.	-13	-4	5	.
CCC(=O)c1ccc(OCC(=O)Nc2ccccc2N2CCCCC2)cc1	-3	51*	6	-10	7	-11	11
